Six1-Eya2 inh – blocks human Six1 binding to Eya2 | Q15475+O00167 | 0.56% of 360,000 active | AlphaScreen GST-Six1/His-Eya2 binding, biochemical; stronger effect = lower value | AID 651725 | activity change, % (test concentration not listed); in the data active = activity change below about -65%; inconclusive = mostly about -30% to -63%
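Compounds are tested against tagged Six1 and Eya2 proteins bridged by glutathione donor and nickel acceptor beads; after a one-hour incubation at 37 °C without light, AlphaScreen emission is recorded.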
JMJD2A Tudor inh – blocks the human JMJD2A Tudor domain. O75164. AlphaScreen JMJD2A-Tudor / H3K4me3 peptide binding. 4.4% of 390,000 active. Potency, µM (titrated, usually from 114 µM), most hits filed as inhibitors; note: nearly all actives have a fitted effect of over 50% in size
BAZ2B inh – inhibitors of human BAZ2B bromodomain; 4.4% of 360,000 active; Q9UIF8; Potency, µM (highest dose often 114 µM), hits mostly inhibitors; AlphaScreen BAZ2B-H3K14Ac peptide displacement; note: nearly all actives have a fitted effect of over 60% in size
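AlphaScreen displacement of biotin-H3(5-23)K14Ac peptide (50 nM final) from BAZ2B (50 nM final) in PBS pH 7.4, 0.01% Tween-20; complex preformed 30 min RT, then compounds (top 110 uM) 30 min RT, beads 20 min dark.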
HP1b binding inh – HP1-beta chromodomain-methylated histone interaction inhibition | P83916 | AlphaScreen HP1-beta / biotin-H3K9me3 peptide binding | Potency, µM (doses to about 114 µM), hits mostly inhibitors | 0.56% of 390,000 active; note: nearly all actives have a fitted effect of over 70% in size
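Compound inhibition of the preformed complex between 50 nM HP1-beta and 50 nM biotinylated H3K9me3 peptide was read by AlphaScreen. Buffer was PBS pH 7.4 with 0.01% Tween-20. Incubations ran 30 min at room temperature, with 10 ug/mL donor/acceptor beads.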
CtBP-E1A blk – inhibitors of CtBP/E1A interaction; AlphaScreen GST-E1A/His-CtBP binding, 1536-well; stronger effect = lower value; activity change, % (test concentration not listed); 0.49% of 340,000 active; in the data active = activity change below about -65%; inconclusive = mostly about -30% to -63%
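Protein mix (5X: 125 nM each GST-E1A, His-CtBP) was incubated with pinned compound 2 h at 37 deg C in dark, in 50 mM Tris pH 8.0 buffer with 300 mM NaCl. Glutathione donor and nickel acceptor beads followed; AlphaScreen signal read after 1 h.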
G9a inh – inhibitors of human histone lysine methyltransferase G9a | Potency, µM (doses to about 102 µM), most hits filed as inhibitors | 8.8% of 350,000 active | G9a H3K9 monomethylation, AlphaScreen, 2 h; note: nearly all actives have a fitted effect of over 75% in size
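Step 1: enzyme (final 20 nM) with compound, 15 min RT. Step 2: substrate peptide 500 nM and SAM 20 uM, 2 h RT. Step 3: anti-H3K9me1 antibody and AlphaScreen beads, 10 min, then plate read.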
Hits are given with their value; n = inactive; u = inconclusive; x = no result shown; ! = not active in a repeat; [ ] = remark or other dose. Rows were chosen to be rich in hits. Some 10% of all compounds tested hit in one or more screens of this group. Unless noted, calls come from the whole dose curve; as a rule, active = well fitted inhibition curve with a large enough effect; inconclusive = small, poorly fitted or top-dose-only effect; inactive = no such curve, though single readings can be large or run the other way.

SMILES	Six1-Eya2 inh	JMJD2A Tudor inh	BAZ2B inh	HP1b binding inh	CtBP-E1A blk	G9a inh
Cc1c(C(=O)N(Cc2ccc(N(C)C)cc2)CC2CCCO2)oc2ccc(Br)cc12 (centres undefined)	x	13µM	10µM	u	x	13µM
COc1ccc(C)cc1-n1c(SCC(=O)Nc2cc(C)on2)nc2ccccc2c1=O	n	n	n	n	n	n
Cc1cccc(N2C(S)=C(C#N)C(=O)NC2c2cccs2)c1 (centres undefined)	n	n	n	n	n	39.8µM
COc1ccc(OC)c(C(C)NC(=O)Cn2c(=O)cc(C)c3c(C)nn(-c4ccc(C)cc4)c32)c1 (centres undefined)	x	n	n	n	x	n
CCC(=O)Nc1ccccc1-c1nc2ccccc2n(C(C)C(=O)Nc2cccc(Cl)c2C)c1=O (centres undefined)	x	n	u	n	x	u
CC(=O)Nc1ccc(NC(=O)C(C)n2nc(C)c([N+](=O)[O-])c2C)cc1 (centres undefined)	n	n	n	n	n	n
CS(=O)(=O)Nc1ccccc1C(=O)OCC(=O)NCc1cccs1	n	n	x	n	n	x
COc1ccccc1N=Nc1c(C)[nH][nH]c1=O	n	n	u	n	n	35µM
COc1ccc(CN(C)C2CCN(C)CC2)cc1OC	n	89µM	56µM	n	x	28µM
Cc1ccc(/C=C/C(=O)Nc2ccc(Cl)cc2Cl)cc1	x	n	n	n	x	n
Cc1cc(/C=C(\C#N)c2nnc(N3CCOCC3)n2-c2ccccc2)c(C)n1-c1ccccc1	x	x	50.1µM	x	x	u
COc1ccc(CN2C(=O)C(NC(=O)c3ccc(C)cc3)(C(F)(F)F)N=C2c2ccccc2)cc1 (centres undefined)	x	n	n	n	x	n
CCN(CC)CCNC(=O)C1CCN(C(=O)c2cnn(-c3ccccc3)c2-n2cccc2)CC1	x	n	n	n	x	n
CSCCC(NC(=O)/C(=C/c1ccco1)NC(=O)c1ccco1)C(=O)O (centres undefined)	n	40µM	x	n	n	x
O=C(CN1C=NS(=O)(=O)c2ccccc21)Nc1ccc(Br)cc1	x	n	n	n	x	n
OCCNCCCOc1ccc(Cl)cc1Br	n	n	n	n	n	n
CSc1nsc(/C=C/Nc2ccc(O)cc2C)c1C#N	n	50.1µM	39.8µM	n	x	7.94µM
CC(C)(C)n1cnc2cc(NS(=O)(=O)c3ccccc3)ccc21	n	n	n	n	n	n[12.7 µM]
Cc1ccn2c(=O)cc(CSc3nnc(C)s3)nc2c1	x	n	n	n	x	n
Cc1ccc(-c2nnn(CC(=O)NCC3COCCO3)n2)o1 (centres undefined)	n	50µM	n	u	n	n
O=C1c2ccccc2NC(c2cccc(F)c2)N1Cc1ccccc1 (centres undefined)	n	n	n	n	n	n
O=C(OCc1ccc([N+](=O)[O-])cc1)c1cc(S(=O)(=O)N2CCCCC2)ccc1N1CCOCC1	n	n	n	n	n	u
CCSc1nc2c(c(=O)[nH]c(=O)n2C)n1CC(O)COc1ccc(Cl)cc1 (centres undefined)	x	n	n	n	x	n
COc1ccc(S(=O)(=O)N2CCN(C(=O)CN3C(=O)NC4(CCCC4)C3=O)CC2)cc1	n	n	n	n	n	x
Cc1csc2nc(COC(=O)c3ccc(NC(=O)C(C)Oc4ccccc4)cc3)cc(=O)n12 (centres undefined)	x	u	n	n	x	n
SMILES	Six1-Eya2 inh	JMJD2A Tudor inh	BAZ2B inh	HP1b binding inh	CtBP-E1A blk	G9a inh
COC(=O)c1scc(-c2ccc(C)cc2)c1S(=O)(=O)N1CCN(c2ccc(OC)cc2)CC1	x	u	u	u	x	11µM
O=S(=O)(Nc1ccc(F)c(Cl)c1)c1ccc(Br)s1	x	n	n	n	x	n
CCCNC(=O)Cn1nc(-c2ccc(C)cc2)c2cnc3ccc(CC)cc3c21	x	n	n	n	x	n
Cc1csc(NC(=O)C(Cc2ccccc2)n2cccc2)n1 (centres undefined)	n	u	u	n	n	45µM
CCC(=O)NC(=S)NNC(=O)c1ccccc1[N+](=O)[O-]	n	n	u	n	n	3.16µM
O=C(CSc1nc2ccccc2c(=O)n1Cc1ccco1)NCc1ccco1	n	56µM	u	n	n	u
CCOc1ccccc1NC(=O)CSc1nnc2ccc(-c3ccncc3)nn12	n	n[11.4 µM]	n	n	n	n
COc1cccc(N2CCN(c3ncc4c(n3)CCN(Cc3ccc(Br)cc3)C4)CC2)c1	x	56.2µM	22.4µM	n	x	n[12.7 µM]
Cc1ccc(S(=O)(=O)NC(=O)c2ccc(Br)o2)c(C)c1	n	n	n	n	n	n
CCc1ccc2oc(C(=O)Nc3ccccc3C(=O)OC)cc(=O)c2c1	x	n	n	n	x	n
CCc1ccc(NC(=O)CSc2nc(C)c(C(=O)Nc3ccc(Cl)cc3)c(-c3ccc(OC)cc3)c2C#N)cc1	x	n	n	n	x	n
Cc1cccc(-c2nc3c4ccccc4nc(NCc4ccccc4Cl)n3n2)c1	x	n	u	n	x	n
CC(C)c1cccc(OCCCCN(C)C)c1	n	u	u	u	n	3.98µM
COc1ccc(-c2cc(C(F)(F)F)nc(SCC(=O)N3CCCCC3)n2)cc1	x	n	n	n	x	n
CCN(CC)CCNC(=O)c1ccc(NC(=O)Cc2ccc(OC)c(S(=O)(=O)N3CCOCC3)c2)cc1	n	n	x	n	n	x
CCNc1ccccc1CP(=O)(c1ccccc1)c1ccccc1O (centres undefined)	n	50µM	40µM	32µM	n	u
Oc1ccc(-c2n[nH]c(=S)n2-c2ccc3c(c2)OCCO3)c(O)c1	n	10µM	n	n	n	1.78µM
COc1ccc(/C=C(\NC(=O)c2ccccc2)C(=O)NC2CCCCC2)cc1	x	n	n	n	x	n
NC(Cc1ccc(F)cc1)c1csc(Nc2ccc(C(=O)NCCCO)cn2)n1 (centres undefined)	-67.6	x	x	x	-72.1	x
CCCCNc1cc(N2CCN(C3CCCCC3)CC2)c2noc3c2c1C(=O)c1ccccc1-3	x	u	5.01µM	n	x	u
S=c1[nH]nc(-c2ccc(Cl)cc2Cl)n1-c1ccc2c(c1)OCCO2	n	79.4µM	n	u	n	2.51µM
COC(=O)c1cccc(-n2c(CCC(=O)O)ccc2-c2cccs2)c1	n	n[11.4 µM]	70.8µM!	n	n	u
COCC(C)NCc1cccc([N+](=O)[O-])c1 (centres undefined)	n	3.2µM	50µM	u	n	20µM

Source: PubChem BioAssay (National Center for Advancing Translational Sciences (NCATS))
